# TrxR1 inh: inhibitors of rat thioredoxin reductase 1 | recombinant rTrxR1, NADPH fluorescence consumption, selenite substrate | O89049 | Potency, µM (highest dose often 114 µM), without a hit: top-dose activity change, negative = inhibition, usual class: inhibitors | actives 1% (n = 390,000) | AID 588453; also: % is scaled to controls: 0 for no effect and ±100 for the full control effect; nearly all actives have a fitted effect of over 65% in size
#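 Rat TrxR1 (90 nM in the dispensed reagent) was pre-reduced with 400 uM NADPH for 5 min at room temperature, then incubated with compound for 15 min. After 400 uM selenite was added, NADPH fluorescence (Ex 340/Em 450 nm) was followed for 8 min.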
# IDH1 R132H inh: blocks human mutant IDH1 R132H enzyme; O75874; IDH1-R132H enzyme, NADPH consumption, diaphorase/resazurin fluorescence; Potency, µM (highest dose often 76.6 µM), without a hit: at the top dose activity change, negative = inhibition, usual class: inhibitors; actives 0.093% (n = 390,000); also: % is scaled to controls: 0 for no effect and ±100 for the full control effect; nearly all actives have a fitted effect of over 65% in size
#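 IDH1-R132H (0.5 ug/mL) preincubated 30 min with compound, then NADPH (0.016 mM) and alpha-KG (2 mM) added; 80 min at RT, pH 7.5. Remaining NADPH coupled via diaphorase/resazurin to fluorescence (540/590 nm); concentration-response curves normalized to no-enzyme control.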
# HEK293 tox: cytotoxicity counter-screen for GLP-1 receptor inverse agonists. Potency, µM (series often up to 38.3 µM), for the others: at the highest dose activity change, negative = inhibition, hits mostly inhibitors. actives 0.13% (n = 410,000). HEK293 cAMP-luciferase reporter cells, luminescence, 24 h;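 also: loss of luciferase light is scored as toxicity; % is scaled to controls: 0 for no effect and ±100 for the full control effect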
#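 Here, cytotoxicity is scored as loss of luminescence. The MLSMR collection was tested on cells seeded in medium containing 10% Nu serum, with a 24 hr compound exposure preceded by 12 hours of culture.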
# TrxR1 substrate: substrates of rat thioredoxin reductase 1 | O89049 | purified TrxR1 substrate turnover, NADPH consumption readout | Potency, µM (titrated, usually from 114 µM), inactives show at the highest dose activity change, negative = substrate turnover | actives 0.01% (n = 390,000) | AID 588456; also: % is scaled to controls: 0 for no effect and ±100 for the full control effect; nearly all actives have a fitted effect of over 50% in size
#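 Rat TrxR1, dispensed at 90 nM, was prereduced with 400 uM NADPH (final) for 5 min at ~22 deg C, then incubated with compound 15 min before 400 uM selenite. A first-read NADPH fluorescence drop versus no-compound background flagged substrates.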
# GLP-1R inv ag: acts as inverse agonist at human GLP-1 receptor. P43220. HEK293 GLP-1R CRE-luciferase, luminescence, 24 h; GLP-1R form is constitutively active. Potency, µM (titrated, usually from 38.3 µM), inactives show at the top dose activity change, negative = inhibition, hits mostly inhibitors. actives 1.6% (n = 410,000); also: % is scaled to controls: 0 for no effect and ±100 for the full control effect; nearly all actives have a fitted effect of over 55% in size
# Target sequence (P43220 whole entry, looked up): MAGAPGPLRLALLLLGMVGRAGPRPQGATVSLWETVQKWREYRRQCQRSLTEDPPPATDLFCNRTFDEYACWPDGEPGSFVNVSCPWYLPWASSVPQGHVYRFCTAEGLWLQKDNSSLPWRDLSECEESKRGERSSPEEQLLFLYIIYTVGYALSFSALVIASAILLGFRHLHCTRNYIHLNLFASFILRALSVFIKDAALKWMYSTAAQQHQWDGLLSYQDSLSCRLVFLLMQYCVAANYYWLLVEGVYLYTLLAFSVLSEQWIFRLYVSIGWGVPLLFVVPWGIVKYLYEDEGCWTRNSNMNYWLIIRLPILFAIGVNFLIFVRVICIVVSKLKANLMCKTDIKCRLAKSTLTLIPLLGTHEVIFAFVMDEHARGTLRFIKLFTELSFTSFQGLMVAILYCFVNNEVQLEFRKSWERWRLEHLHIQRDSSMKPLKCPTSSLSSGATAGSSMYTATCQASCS
#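 Readout was luciferase luminescence, measured 12 min after detection reagent at room temperature. Beforehand, GLP-1R reporter HEK293 cells had sat 12 h, then received compounds for 24 hr at 37 deg C.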
# GLP-1R agonist: agonists of human GLP-1 receptor | P43220 | HEK293 GLP-1R CRE-luciferase, luminescence, 4-6 h; cells express a hypersensitive GLP-1R form | Potency, µM (titrated, usually from 45.6 µM), for inactives: top-dose activation, usual class: activators | actives 0.007% (n = 380,000); also: % of control where 0% means no effect
# Starred values were filed as active, the others as inactive; ? = inconclusive; / = no result given; [ ] = remark or other dose. Sampled rows, rich in hits. Any-hit rate of the full collection: about 2.7%. Calls follow the shape of the dose curve; as a rule, active = well fitted curve in the direction sought with a large enough effect; inconclusive = small, poorly fitted or top-dose-only effect, or another doubt; inactive = no such curve, though single readings can be large; an effect the other way counts as inactive or inconclusive. Potency is read from the fitted curve at half-maximal effect.
SMILES,TrxR1 inh,IDH1 R132H inh,HEK293 tox,TrxR1 substrate,GLP-1R inv ag,GLP-1R agonist
Cc1ccc2nc(-c3cc(-c4ccccc4)no3)cn2c1,15%[11.4 µM],1%,9%,14%[57.1 µM],4µM*,5%
COc1cccc(N2CCN(C(=O)Cn3ncc4c(=O)oc5ccccc5c43)CC2)c1,6%,8%,-7%,-1%,-10%,-1%
O=C(CSc1ncnc2c1cnn2CCc1ccccc1)Nc1cccc(C(F)(F)F)c1,-5%,5%,-30%,-4%,7.9µM*,-23%
COc1ccc(N2CCN(C(=O)c3oc4ccccc4c3NC(=O)Cc3cccc(OC)c3)CC2)cc1,30%,-6%,-13%,-1%,8.9µM*,3%
Cc1cc(NC(=O)c2cccc(COc3ccc(Br)cc3)c2)no1,18%,-6%,-35%,0%,1µM*,-3%
Cc1ccc(-c2ccc(/C=N/N3C(=O)C4C5C=CC(C6CC56)C4C3=O)o2)c([N+](=O)[O-])c1 (stereo unspecified),13%[57.1 µM],3%,-27%,-10%,3.5µM*,2%
FC(F)Oc1ccc(NC(=S)NC23CC4CC(CC(C4)C2)C3)cc1,3%[57.1 µM],7%,?,-10%,4.5µM*,6%
COc1ccccc1C(O)(c1ccccc1)C(CN1CCOCC1)c1ccccc1 (stereo unspecified),16%[57.1 µM],13%,-12%,-1%,10µM*,-2%
Cc1nc2c(-c3ccc(F)cc3)cnn2c(N)c1-c1ccccc1,31%,5%,3%,31%,0.89µM*,-5%
CC(=O)Oc1ccc(C2(c3ccc(OC(C)=O)cc3)Oc3ccccc3NC2=O)cc1,/,/,/,/,/,5%
CCOC(=O)c1ccc(N=c2sc(C(=O)OC)cc(=O)n2CCCN2CCOCC2)cc1,-6%[57.1 µM],-8%,0%,1%[57.1 µM],?,-6%
O=C(c1ccco1)N1CCN(CCOCCOc2cccc3ccccc23)CC1,11%[57.1 µM],0%,-5%,5%,0%,3%
COc1ccc(CCNC(=O)Cc2c(C)c3c(cc(C)c4c(C)coc43)oc2=O)cc1OC,35%,-4%,19%,16%,4%,/
O=C(CSc1nnc(-c2cccc(F)c2)c(-c2cccc(F)c2)n1)NC1CCCCC1,8%[57.1 µM],5%,4%,4%[57.1 µM],41%,/
CC(O)CNCCCOc1ccc(Cl)cc1C(C)(C)C (stereo unspecified),20%[57.1 µM],14%,?,5%[57.1 µM],1.6µM*,0%
O=C(CC1Oc2ccccc2NC1=O)NCc1ccccc1 (stereo unspecified),10%,-6%,0%,-1%,14%,-1%
CCOC(=O)c1nc(S(C)(=O)=O)ncc1Cl,18µM*,-1%,?,10%,1%,-6%
c1ccc(Oc2c3ccccc3nc3ccccc23)cc1,8.9µM*,2%,-8%,13%[57.1 µM],?,?
CCOc1ccc(-n2cc(-c3ccccc3)c3c(NCc4ccc(F)cc4)ncnc32)cc1,23%[57.1 µM],-5%,-3%,5%[57.1 µM],1.4µM*,/
COc1ccc(C(=O)OCC(=O)NC(=O)NC2CCCC2)cc1[N+](=O)[O-],9%,0%,-6%,-5%[57.1 µM],-30%,20%
CC(NC(=O)Nc1nnc(C(F)(F)F)s1)(C(F)(F)F)C(F)(F)F,-18%[57.1 µM],7%,?,5%[0.457 µM],4.5µM*,-1%
O=S(=O)(c1cccc(Cl)c1)N1CCN(c2nc(-c3cccs3)nc3ccccc23)CC1,-3%,/,/,3%,/,/
Cc1sc(NC(=O)c2ccco2)c(CN2CCCCC2)c1C,-7%,1%,3%,-1%,6.3µM*,0%
c1ccc2oc(C3=NNC(=NC4CC4)SC3)cc2c1,11%,?,?,-6%,8.9µM*,11%
CCOC(=O)Cc1ccc(NC(=O)N(Cc2ccc(OC)cc2)C2CCN(C(C)=O)CC2)cc1,14%,-9%,0%,1%,-17%,/
SMILES,TrxR1 inh,IDH1 R132H inh,HEK293 tox,TrxR1 substrate,GLP-1R inv ag,GLP-1R agonist
O=C(Nc1cccnc1)c1ccc(COc2cc(Cl)ccc2Cl)o1,14%[11.4 µM],3%,6%,2%,-12%,8%
CCOC(=O)c1ccc(NC(=O)c2c(N3CCCC3=O)c3cc(OC)ccc3n2C)cc1,26%,1%,6%,2%,5%,15%
COc1ccccc1CNC(=O)COc1cc(=O)n(C)c2ccccc12,25%,-5%,0%,-2%,-1%,6%
CCOC(=O)c1ccc(CN(Cc2ccc(Cl)cc2Cl)S(=O)(=O)c2ccc(F)c(C)c2)cc1,18%[57.1 µM],17%,-9%,6%[57.1 µM],10%,/
COc1ccc(C(=O)/C(=C/O)N=Nc2ccc(F)cc2)cc1,-10%,5%,?,-2%,10µM*,8%
Cc1cc(Sc2nc(N)ncc2[N+](=O)[O-])ncn1,1.6µM*,11%,?,10%[57.1 µM],?,-1%
CCc1ccc(NC(=O)CSc2nc3n[nH]c(C)c3c(=N)n2-c2ccc(C)cc2)cc1,19%[57.1 µM],13%,-6%,7%[57.1 µM],-12%,/
CCCCCc1ccc(OCCCC[n+]2ccccc2)c(CCCCC)c1,8%[57.1 µM],7%,?,0%[57.1 µM],6.3µM*,10%
CCc1ccc(NC(=O)c2ccc3c(O)c(S(=O)(=O)c4ccc(Cl)cc4)c(=O)[nH]c3c2)cc1,-6%,-9%,-4%,-8%,14%,/
COc1ccc(CCC(=O)NCC23CC4CC(CC(C4)C2)C3)cc1,9%,-7%,-5%,5%,6.3µM*,0%
O=C(Nc1ccc2nc(SCCOc3ccccc3)sc2c1)c1cccs1,-5%,13%,2%,-1%,-4%,/
CC(NC(=O)c1ccco1)c1nc(-c2ccc(C(C)(C)C)cc2)no1 (stereo unspecified),19%,35%,-21%,1%,10µM*,19%
COc1cc(/C=N/NC(=S)NC2CC3CC2C2C=CCC32)ccc1O (stereo unspecified),14%[11.4 µM],-15%,4.5µM*,9%[57.1 µM],?,?
CN1CCCC(CC2Oc3ccccc3Sc3ccccc32)C1 (stereo unspecified),10%[57.1 µM],8%,?,6%[57.1 µM],5.6µM*,-3%
C=C(CC1([C@@H](NP(=O)(c2ccccc2)c2ccccc2)[C@H]2C[C@@H]2CCCC)CC1)c1ccccc1,8%[57.1 µM],11%,9%,3%[57.1 µM],2.5µM*,1%

# Bioassay records as filed in PubChem BioAssay.
